# Most compounds without a hit are left out; they make up all but 2.7% or so of the library.
# IDE cell inh: human IDE inhibitors in live cells, primary screen, fluorescence polarization, HEK cells, FAbetaB substrate. Insulin-degrading enzyme (Homo sapiens), P14735. FAbetaB cleavage. inhibition, % at 5.59 µM. 0.41% of 320,000 active. AID 434962, 2010;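 active means percent inhibition above the average of all tested compounds plus 3 SD, set per screening campaign, cut at about 16% in these data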;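 further: IDE supplied by intact live HEK cells; FP after avidin binding of uncleaved biotin substrate so inhibition keeps polarization high; 0% = DMSO wells and 100% = 60 µM reference IDE inhibitor Ii1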
# IDE cell activ: human IDE activators in live cells, primary screen, fluorescence polarization, HEK cells, FAbeta-B substrate; AID 493087, 2011; Insulin-degrading enzyme (Homo sapiens), P14735; 0.073% of 340,000 active; FAbeta-B cleavage; 0% vehicle, 100% cell-free pure enzyme wells; activation, % at 5.96 µM;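 active means activation above the mean of all tested compounds plus 3 SD, set per screening campaign, cut at about 17% in these data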
# TMEM16A act: TMEM16A chloride channel activators or potentiators, primary screen, cell-based, HTS. Anoctamin-1 (Mus musculus), Q8BHY3. AID 623877, 2012. HEK293 TMEM16A/YFP-H148Q/I152L, iodide quench fluorescence; active compounds read low. B-score at 10 µM. 0.3% of 340,000 active;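 active means fluorescence-ratio B-score plate-corrected deviation score at least 3 library SD below zero, with starting fluorescence score within 5 deviations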;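 further: channel opened by trigger with iodide after compound preincubation; score built on the fluorescence ratio of max minus min over baseline; more negative score means more quench and so TMEM16A activation or potentiation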
# CHT allo act: CHT positive allosteric modulators, primary screen, cell-based, membrane potential dye, choline EC20; 0.49% of 310,000 active; CHT-expressing cells; active compounds read high; LV-AA mutant CHT in HEK293 cells; B-score at 10 µM; High affinity choline transporter 1 (Homo sapiens), Q9GZV3;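 active means initial fluorescence not abnormally high and integrated response B-score, plate-corrected, over 3 SD above library mean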
# Target sequence (Q9GZV3 whole entry, looked up): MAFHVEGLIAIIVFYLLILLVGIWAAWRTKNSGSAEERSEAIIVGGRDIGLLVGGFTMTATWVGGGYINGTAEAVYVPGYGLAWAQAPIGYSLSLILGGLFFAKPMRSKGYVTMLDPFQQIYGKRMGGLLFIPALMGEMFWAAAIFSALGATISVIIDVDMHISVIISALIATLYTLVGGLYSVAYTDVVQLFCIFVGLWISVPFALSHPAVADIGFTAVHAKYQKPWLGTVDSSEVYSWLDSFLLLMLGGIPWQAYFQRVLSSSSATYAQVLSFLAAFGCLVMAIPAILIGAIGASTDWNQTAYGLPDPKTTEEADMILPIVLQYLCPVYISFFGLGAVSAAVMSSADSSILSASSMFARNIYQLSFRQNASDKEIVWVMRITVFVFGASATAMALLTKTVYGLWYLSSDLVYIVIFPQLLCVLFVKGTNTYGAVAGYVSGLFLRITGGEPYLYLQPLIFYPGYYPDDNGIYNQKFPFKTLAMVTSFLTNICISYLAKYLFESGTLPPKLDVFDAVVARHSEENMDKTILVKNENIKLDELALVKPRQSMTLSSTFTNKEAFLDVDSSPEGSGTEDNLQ
# ANO1 block: TMEM16A chloride channel inhibitors, primary screen, cell-based, HTS; 1.2% of 310,000 active; Anoctamin-1 (Mus musculus), Q8BHY3; HEK293 TMEM16A/YFP iodide influx fluorescence, ionomycin; normalized B-score (activity score, 25-100; higher = stronger inhibition) at 10 µM;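 active means ratio plate-corrected score three or more library SD toward inhibition, starting fluorescence score within five deviations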;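 further: score derived from kinetic fluorescence span divided by baseline fluorescence per well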
# CHT block: inhibitors of human choline transporter CHT; B-score at 10 µM; 0.86% of 310,000 active; High affinity choline transporter 1 (Homo sapiens), Q9GZV3; CHT-expressing cells, membrane potential dye, choline response; active compounds read low;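 active means B-score over 3 SD under the library average, and starting fluorescence ratio not unusually high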;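 further: choline stimulus applied at its EC90 after an EC20 pre-addition; B-score computed on integrated fluorescence ratio after choline addition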
# CHT inh conf: CHT inhibitors, confirmation, cell-based, membrane potential dye, duplicate; shares compounds with CHT block; CHT-expressing cells, choline membrane potential dye; LV-to-AA substituted CHT, HEK293 cells; CHT activity remaining % of control (active compounds read low), % at 10 µM; 70% of 2,400 active;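 active means choline transporter activity left, mean of duplicates at 10 µM, below buffer-only control mean minus 3 SD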;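 further: depolarization triggered by choline at its EC90 following an EC20 pre-addition; 0% = hemicholinium-3 full block and 100% = buffer-only control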
# HEK293 MPD ctr: membrane potential effects in parental HEK293, counter-screen for CHT inhibitor project, cell-based, membrane potential dye; shares compounds with CHT block; choline response; active = decrease or increase beyond buffer ±3SD; membrane potential ratio readout (active if shifted either direction beyond buffer ±3SD; no single direction) at 10 µM; 4% of 2,400 active; AID 493222, 2011;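 further: parental cells lack the transporter so any hit is non-specific; ratio is peak minus trough fluorescence over baseline after EC90 choline challenge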
# * = called active by the depositor; i = inactive; / = no result given.
SMILES,IDE cell inh,IDE cell activ,TMEM16A act,CHT allo act,ANO1 block,CHT block,CHT inh conf,HEK293 MPD ctr
O=C(c1ccccc1N1CCOCC1)N1CCCC(Nc2ccc(F)cc2)C1 (centres undefined),7,2,i,i,i,i,/,/
CCC(=O)Nc1cc(Cl)ccc1N1CCN(C(=O)CC)CC1,-2,4,i,i,i,-8.1*,67%*,i
Cc1cc(C)n2cc(CSc3nc4cc(Cl)ccc4o3)nc2n1,8,0,i,i,i,i,/,/
O=C(Nc1cccc(C(F)(F)F)c1)C1CC(=O)N(CCc2ccccc2)C1 (centres undefined),2,4,i,/,/,/,/,/
Cc1nnc(SCC(=O)NCC2COc3ccccc3O2)s1 (centres undefined),-1,4,i,/,/,/,/,/
CC/C(=C(/CC)c1ccc(O)cc1)c1ccc(O)cc1,-4,1,i,i,i,-7.4*,55%*,i
CCn1c(=O)cc(OCC(=O)NC(C)c2ccc3c(c2)OCCO3)c2ccccc21 (centres undefined),11,0,i,i,i,-9.5*,18%*,i
CC(NC(=O)/C=C/c1ccccc1)c1ccccc1 (centres undefined),2,5,i,i,i,-5.4*,i,i
CCN(CC)CCCNC(=O)c1cn(CC)c2ccc(S(=O)(=O)N(C)C3CCCCC3)cc2c1=O,0,4,i,i,i,-5.7*,61%*,i
NC(=O)C1Cc2ccccc2CN1C(=O)c1nn(Cc2ccccc2)c(=O)c2ccccc12 (centres undefined),8,5,i,/,/,/,/,/
O=[N+]([O-])c1ccc(O)c(CSc2nnnn2-c2ccccc2)c1,0,1,i,i,100*,-6.1*,30%*,i
COCCNC(=O)C(=O)NNC(=O)CCc1ccccc1,5,-4,i,i,i,-5.5*,i,i
CCCc1nc2oc(C(=O)OCC)c(N)c2c2c1COC(C)(C)C2,1,-6,i,i,i,-6.3*,33%*,i
O=C(N/N=C\c1c(O)ccc2ccccc12)c1ccc(O)cc1,2,0,i,i,i,i,/,/
Cc1nn(C(C)C(=O)NCc2cccs2)c(=O)c2nn(-c3ccccc3)c(C)c12 (centres undefined),1,0,i,i,i,i,/,/
O=[N+]([O-])c1ccc(S(=O)(=O)Nc2nc(-c3ccccc3)cs2)cc1,1,5,i,i,100*,-5.6*,58%*,i
CCCCn1c(-c2csc(CCC)c2)n[nH]c1=S,1,4,i,i,i,-5.6*,i,i
CC(NCc1ccc(F)cc1)C(=O)Nc1cc(S(=O)(=O)N2CCCCC2)ccc1Cl (centres undefined),-5,-1,i,i,i,-5.8*,50%*,i
CCc1ccc(NCc2nc(-c3ccccc3)no2)cc1,-4,2,i,i,i,-5.7*,58%*,i
